Rows were chosen to be rich in hits. Some 3.8% of all compounds tested hit in one or more screens of this group.
Jurkat NFkB inh: inhibitors of the PMA/ionomycin-induced NF-kB reporter in Jurkat cells; PMA/ionomycin-induced NF-kB luciferase reporter, luminescence; inhibition, % at 4 µM; 0.53% of 330,000 active; AID 435003; in the data active = inhibition above about 50%
Shn3 3UTR inh: reduces Shn3 3'UTR luciferase signal in osteoblasts; Clone20 osteoblast Shn3 3'UTR firefly luciferase, 24 h; inhibition, % at 12.5 µM; 0.52% of 360,000 active;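 active = mean inhibition of at least 75% with every replicate also reaching 75%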;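 also: 0% = median of neutral control wells and 100% = pilot-screen positive control compound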
697 NFkB inh: inhibitors of the PMA/ionomycin-induced NF-kB reporter in 697 B cells. 0.33% of 330,000 active. 697 B-cell NF-kB luciferase reporter, 16 h. inhibition, % at 4 µM; in the data active = inhibition above about 35%
Gli-Sufu antag: Gli-Sufu pathway antagonism. inhibition, % at 5 µM. 0.74% of 340,000 active. AID 588413. Sufu-KO-LIGHT fibroblasts, Gli luciferase reporter luminescence;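 active = inhibition above about 55%, limit read from the data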;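 also: 0% = DMSO-treated cells and 100% = wells with medium but no cells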
Mdm2-MdmX inh: inhibitors of human Mdm2/MdmX interaction; O15151+Q00987; SaOS-2 split-luciferase Mdm2/MdmX complementation, luminescence; inhibition, % at 8 µM; 3% of 330,000 active; AID 485346;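 active = inhibition of at least 50% at 8 µM in the primary screen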
Mdm2-MdmX conf: human Mdm2/MdmX binding inhibition, confirmed; inhibition, % at 8 µM; shares compounds with Mdm2-MdmX inh; 55% of 10,000 active; AID 489028; luminescent assay; in the data active = inhibition above about 40%
Full FLuc ctr: inhibits full-length luciferase, flagging false Mdm2/MdmX hits. shares compounds with Mdm2-MdmX inh. SaOS-2 full-length luciferase counterscreen, luminescence. inhibition, % at 8 µM. 77% of 6,200 active;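 active = mean inhibition at 8 µM reaching about 37%, which flags the compound as non-specific, limit read from the data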;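 also: p53-null SaOS-2 cells with luciferase driven by a doxycycline-inducible promoter; compound on cells about two nights before reading with doxycycline added after day one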
* hit, by the source's call; . = not tested or not shown.

SMILES | Jurkat NFkB inh | Shn3 3UTR inh | 697 NFkB inh | Gli-Sufu antag | Mdm2-MdmX inh | Mdm2-MdmX conf | Full FLuc ctr
COc1ccc(NC(=O)c2cn(CCC#N)nc2-c2cccc([N+](=O)[O-])c2)cc1 | 8 | 9 | 31 | 5 | -21 | . | .
CC(=O)N(C)C1=Nc2ccc(Cl)cc2C(c2ccccc2)=[N+]([O-])C1 | . | 2 | . | -2 | . | . | .
C[C@H](CO)N1C[C@H](C)[C@@H](CN(C)C(=O)Oc2ccc3ccccc3c2)OCc2cnnn2CCCC1=O | . | -7 | . | . | . | . | .
NNC(N)=O | -13 | -6 | -15 | 51 | 9 | . | .
COc1ccc(-c2cc(-c3ccccc3)[n+](C)c(-c3ccccc3)c2)cc1 | 42 | 15 | -8 | 44 | 55* | 36 | 52*
C[C@H]1C/C=C/[C@H]2[C@H](O)[C@H](C)[C@@](C)(O)[C@H]3[C@H](Cc4ccccc4)NC(=O)[C@]32[C@H](O)/C=C/[C@](C)(O)C1 | 1 | 13 | 16 | -9 | 32 | . | .
Cc1ccccc1-[n+]1c(-c2ccccc2)cc(-c2ccccc2)cc1-c1ccccc1 | 16 | 30 | -11 | 77* | 88* | 88* | 19
Clc1ccc2c(c1)C(OC1CN3CCC1CC3)c1ccccc1CS2 (stereo not given) | 19 | 22 | 11 | 14 | 64* | 39 | 61*
O=C1NC(=O)C(=Cc2cn(CCOc3ccc4c(c3)OCO4)c3ccccc23)C(=O)N1 | -1 | 13 | -61 | 10 | 59* | 24 | .
CNc1ccc2oc(C[C@H]3O[C@@]4(CC[C@H]3C)O[C@H]([C@H](C)C(=O)c3ccc[nH]3)[C@H](C)C[C@H]4C)nc2c1C(=O)O | 23 | 97* | -61 | 83* | 100* | 98* | 52*
Cc1cc(C)cc(N2C(=O)NC(=O)/C(=C/c3cccn3-c3ccc(Cl)cc3)C2=O)c1 | 20 | 75 | 18 | 4 | 66* | 17 | .
Cc1cccc(OCC(O)CN2CC2)c1 (stereo not given) | . | -15 | . | . | . | . | .
COc1ccc(/C=C/C(=O)c2c(O)n(CCC3=CCCCC3)c(=O)[nH]c2=O)cc1 | 2 | -4 | 0 | -1 | 53* | 26 | .
O=[N+]([O-])c1ccc(N2CCOCC2)c2ccncc12 | 10 | 7 | -1 | -4 | -2 | . | .
COC(=O)c1ccc(NC(=O)CSc2nc3ccc(N4C(=O)C5C6C=CC(C6)C5C4=O)cc3s2)cc1 (stereo not given) | 3 | 21 | -21 | 18 | 69* | 23 | .
C[C@H](NC(=O)N1C[C@H]2C[C@@H](C1)c1cccc(=O)n1C2)C(=O)Nc1ccccc1F | 6 | 8 | 4 | -12 | -23 | . | .
C=CC[N+]1(C)C2CCC1CC(O)C2 (stereo not given) | 10 | -6 | 10 | -3 | 0 | . | .
O=C1NC(=O)C(CCc2ccncc2)(Cc2cccc(Cl)c2Cl)C(=O)N1c1ccc(Br)cc1 (stereo not given) | 36 | -12 | -46 | 33 | 58* | 54* | 43*
CC(C)CNC(=O)c1c(N)n(Cc2ccc3c(c2)OCO3)c2nc3ccccc3nc12 | -8 | 9 | -9 | 7 | 61* | 15 | .
C=CCn1c(O)c(C(C)=NCCC(c2ccccc2)c2ccccc2)c(=O)[nH]c1=O | -14 | -2 | -5 | 16 | 21 | . | .
CNCC(O)c1cc(OCc2ccccc2)c(OCc2ccccc2)cc1F (stereo not given) | 10 | 23 | 14 | 23 | 82* | 8 | .
CN1CCN(CCOC2c3ccccc3CSc3ccc(Cl)cc32)CC1 (stereo not given) | -3 | -4 | 21 | 11 | 33 | . | .
CSc1nc(C)c(Br)c(N2CC2)n1 | . | -10 | . | 4 | . | . | .
O=[N+]([O-])c1ccc(N2CCCC2)c2ncccc12 | 17 | 3 | -2 | 3 | 17 | . | .
Cc1cccc(N2C(=O)NC(=O)/C(=C/c3ccc([N+](=O)[O-])o3)C2=O)c1 | . | . | . | -9 | . | . | .
Cc1ccc(C(=O)N[C@@H](C)CN2C3=NC[C@H](Cc4ccccc4)N3C[C@H]2Cc2ccc(O)cc2)cc1Br | 16 | . | 23 | 11 | 98* | 58* | 57*
COC1=C[C@@H]2C3=C([C@@H]2C1=O)[C@@H](NC(C)=O)CCc1cc(OC)c(OC)c(OC)c13 | 9 | 8 | 16 | -7 | -10 | . | .
Cc1ccc2c(c1)C1CN(C)CCC1N2C(=O)Nc1cccc(C(F)(F)F)c1 (stereo not given) | 18 | -18 | 26 | 7 | 55* | 37 | 65*
